# Measured values from ChEMBL document CHEMBL3988442, “University of Dundee, Small-Polar-MMV Screening Library” (2021).
# For some of these results: Entries with a potency or affinity are not part of this list.
# How the values were obtained:
# Set-up in all cases: scale not given: direction of the effect not stated beside the values
# [1] = target: Protein translocase subunit SecA (Escherichia coli (strain K12)) (UniProt P10408); assay: Assay to Identify E. coli SecA ATPase Inhibitors; format: functional; settings: 30 µM
# [2] = target: T1, Ubiquitin-activating enzyme e1, putative (Leishmania donovani (strain BPK282A1)) (UniProt E9BSI1); assay: Leishmania donovani Ubiquitin Activating Enzyme (LdE1); format: functional; settings: 30 µM
# T1 sequence (whole entry): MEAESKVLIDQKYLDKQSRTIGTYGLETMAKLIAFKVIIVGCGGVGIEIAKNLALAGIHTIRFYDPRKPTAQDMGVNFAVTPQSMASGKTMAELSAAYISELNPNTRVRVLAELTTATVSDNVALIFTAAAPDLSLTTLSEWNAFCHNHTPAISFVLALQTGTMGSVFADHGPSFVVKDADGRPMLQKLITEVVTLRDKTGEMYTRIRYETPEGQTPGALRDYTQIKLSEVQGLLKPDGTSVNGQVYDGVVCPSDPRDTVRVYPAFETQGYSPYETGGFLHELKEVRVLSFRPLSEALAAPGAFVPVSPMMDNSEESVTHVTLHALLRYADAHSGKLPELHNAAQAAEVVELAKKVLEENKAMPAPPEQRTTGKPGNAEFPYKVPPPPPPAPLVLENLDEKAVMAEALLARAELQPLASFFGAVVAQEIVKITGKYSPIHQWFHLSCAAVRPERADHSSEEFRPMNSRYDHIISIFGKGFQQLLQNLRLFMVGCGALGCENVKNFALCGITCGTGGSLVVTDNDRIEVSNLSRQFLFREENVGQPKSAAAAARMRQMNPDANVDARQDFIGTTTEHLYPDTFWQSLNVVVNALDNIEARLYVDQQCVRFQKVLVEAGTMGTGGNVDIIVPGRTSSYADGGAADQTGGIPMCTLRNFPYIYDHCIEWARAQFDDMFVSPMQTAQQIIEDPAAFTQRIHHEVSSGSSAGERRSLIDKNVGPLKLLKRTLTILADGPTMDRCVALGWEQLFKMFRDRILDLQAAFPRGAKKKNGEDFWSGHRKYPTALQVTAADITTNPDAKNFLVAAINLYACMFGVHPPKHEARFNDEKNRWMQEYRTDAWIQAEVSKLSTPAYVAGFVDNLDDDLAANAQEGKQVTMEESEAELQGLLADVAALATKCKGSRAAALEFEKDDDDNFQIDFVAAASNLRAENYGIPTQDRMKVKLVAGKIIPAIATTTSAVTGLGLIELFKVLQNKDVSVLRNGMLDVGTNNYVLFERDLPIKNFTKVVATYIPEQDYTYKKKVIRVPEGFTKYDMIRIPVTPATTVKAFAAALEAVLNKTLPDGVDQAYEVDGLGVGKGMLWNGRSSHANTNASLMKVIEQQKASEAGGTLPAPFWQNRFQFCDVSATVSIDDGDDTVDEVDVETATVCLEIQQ
# [3] = target: AMP-activated protein kinase, AMPK (Homo sapiens) (UniProt P54646+O43741+P54619+Q9UGJ0+Q9Y478+Q13131+Q9UGI9); assay: AMP-dependent Kinase enzyme assay. An in vitro enzyme assay that detects ADP turnover that is directly proportional to AMPK activity. This uses naive AMPK that is activated during the assay with MK-8722; format: functional; settings: 30 µM
# [4] = target: Sialic acid-binding Ig-like lectin 9 (Homo sapiens) (UniProt Q9Y336); assay: Hs-Siglec9 ALPHAscreen SOP 20170721; settings: 10 µM
# Trypanosoma cruzi = assay: Trypanosoma cruzi phosphomannomutase and mannose-1-phosphate guanylyltransferase assay; format: functional; settings: 10 µM
# [5] = target: T2, Arginase-2, mitochondrial (Homo sapiens) (UniProt P78540); assay: in vitro enzyme assay to detect the production of urea directly proportional to the activity of Arginase II; format: functional; settings: 33.3 µM; further: in the data most compounds retested in dose-response had high values
# T2 sequence (whole entry): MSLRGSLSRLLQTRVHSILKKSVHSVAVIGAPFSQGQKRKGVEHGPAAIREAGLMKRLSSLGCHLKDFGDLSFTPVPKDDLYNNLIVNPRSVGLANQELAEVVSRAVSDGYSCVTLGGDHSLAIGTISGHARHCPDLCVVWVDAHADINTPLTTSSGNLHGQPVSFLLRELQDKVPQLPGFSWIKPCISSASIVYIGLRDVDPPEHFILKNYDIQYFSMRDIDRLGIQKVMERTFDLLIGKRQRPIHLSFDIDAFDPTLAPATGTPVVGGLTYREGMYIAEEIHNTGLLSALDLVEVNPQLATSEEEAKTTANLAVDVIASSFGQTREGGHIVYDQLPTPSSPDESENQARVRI
# [6] = target: T3, Proteasome subunit beta (Trypanosoma cruzi) (UniProt O96673); assay: Trypanosoma cruzi proteasome chymotrypsin-like activity (TcProtChymo) assay.; further: in the data most compounds retested in dose-response had high values; format: functional; settings: 9.37 µM
# T3 sequence (whole entry): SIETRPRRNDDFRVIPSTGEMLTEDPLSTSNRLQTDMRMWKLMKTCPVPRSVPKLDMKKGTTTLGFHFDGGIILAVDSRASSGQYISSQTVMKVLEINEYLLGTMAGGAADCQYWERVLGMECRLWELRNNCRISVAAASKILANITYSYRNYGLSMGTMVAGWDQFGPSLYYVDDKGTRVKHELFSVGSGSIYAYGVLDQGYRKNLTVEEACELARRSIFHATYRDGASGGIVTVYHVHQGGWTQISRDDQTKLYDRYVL
# Homo sapiens = organism: Homo sapiens; assay: To identify inhibition of the IFN signalling (Jak-Stat) pathway via expression of an eGFP reporter gene under the control of an IFN-stimulated response element (ISRE) containing MxA promoter.; format: functional; settings: 30 µM
# [7] = target: T4, Tyrosyl-tRNA synthetase, putative (Trypanosoma cruzi (strain CL Brener)) (UniProt Q4DSP6); assay: Trypanosoma cruzi tyrosyl tRNA synthetase (TcYRS) _High Tyrosine SOP; format: functional; settings: 30 µM; further: in the data most compounds retested in dose-response had high values
# T4 sequence (whole entry): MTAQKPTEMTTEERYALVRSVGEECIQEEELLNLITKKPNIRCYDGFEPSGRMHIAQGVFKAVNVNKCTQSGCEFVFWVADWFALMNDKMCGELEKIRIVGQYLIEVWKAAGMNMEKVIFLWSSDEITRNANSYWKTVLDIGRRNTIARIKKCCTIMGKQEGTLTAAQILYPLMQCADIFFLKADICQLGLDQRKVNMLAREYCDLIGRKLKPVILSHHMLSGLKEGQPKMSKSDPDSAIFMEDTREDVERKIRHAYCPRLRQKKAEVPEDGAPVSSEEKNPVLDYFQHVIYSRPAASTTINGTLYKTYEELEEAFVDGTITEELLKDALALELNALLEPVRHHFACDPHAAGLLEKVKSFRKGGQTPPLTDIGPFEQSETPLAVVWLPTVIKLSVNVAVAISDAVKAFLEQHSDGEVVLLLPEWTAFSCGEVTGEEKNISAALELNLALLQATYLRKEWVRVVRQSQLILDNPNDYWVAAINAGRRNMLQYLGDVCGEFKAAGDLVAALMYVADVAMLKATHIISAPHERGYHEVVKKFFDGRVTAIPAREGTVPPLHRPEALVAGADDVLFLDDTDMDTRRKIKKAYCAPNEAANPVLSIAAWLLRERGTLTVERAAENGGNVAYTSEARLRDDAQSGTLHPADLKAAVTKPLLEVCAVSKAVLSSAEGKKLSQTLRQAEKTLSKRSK
# [8] = target: T4, Tyrosyl-tRNA synthetase, putative (Trypanosoma cruzi (strain CL Brener)); assay: Trypanosoma cruzi tyrosyl tRNA synthetase (TcYRS) SOP; format: functional; settings: 30 µM
# [9] = target: Chromo domain-containing protein 1 (Saccharomyces cerevisiae (strain ATCC 204508 / S288c) (Baker's yeast)) (UniProt P32657); assay: ScCHD-1 Enzyme Inhibition Assay; format: functional; settings: 30 µM; further: in the data most compounds retested in dose-response had high values
# Sequence of Chromo domain-containing protein 1 (Saccharomyces cerevisiae (strain ATCC 204508 / S288c) (Baker's yeast)) (P32657 whole entry, the tested form may be a part): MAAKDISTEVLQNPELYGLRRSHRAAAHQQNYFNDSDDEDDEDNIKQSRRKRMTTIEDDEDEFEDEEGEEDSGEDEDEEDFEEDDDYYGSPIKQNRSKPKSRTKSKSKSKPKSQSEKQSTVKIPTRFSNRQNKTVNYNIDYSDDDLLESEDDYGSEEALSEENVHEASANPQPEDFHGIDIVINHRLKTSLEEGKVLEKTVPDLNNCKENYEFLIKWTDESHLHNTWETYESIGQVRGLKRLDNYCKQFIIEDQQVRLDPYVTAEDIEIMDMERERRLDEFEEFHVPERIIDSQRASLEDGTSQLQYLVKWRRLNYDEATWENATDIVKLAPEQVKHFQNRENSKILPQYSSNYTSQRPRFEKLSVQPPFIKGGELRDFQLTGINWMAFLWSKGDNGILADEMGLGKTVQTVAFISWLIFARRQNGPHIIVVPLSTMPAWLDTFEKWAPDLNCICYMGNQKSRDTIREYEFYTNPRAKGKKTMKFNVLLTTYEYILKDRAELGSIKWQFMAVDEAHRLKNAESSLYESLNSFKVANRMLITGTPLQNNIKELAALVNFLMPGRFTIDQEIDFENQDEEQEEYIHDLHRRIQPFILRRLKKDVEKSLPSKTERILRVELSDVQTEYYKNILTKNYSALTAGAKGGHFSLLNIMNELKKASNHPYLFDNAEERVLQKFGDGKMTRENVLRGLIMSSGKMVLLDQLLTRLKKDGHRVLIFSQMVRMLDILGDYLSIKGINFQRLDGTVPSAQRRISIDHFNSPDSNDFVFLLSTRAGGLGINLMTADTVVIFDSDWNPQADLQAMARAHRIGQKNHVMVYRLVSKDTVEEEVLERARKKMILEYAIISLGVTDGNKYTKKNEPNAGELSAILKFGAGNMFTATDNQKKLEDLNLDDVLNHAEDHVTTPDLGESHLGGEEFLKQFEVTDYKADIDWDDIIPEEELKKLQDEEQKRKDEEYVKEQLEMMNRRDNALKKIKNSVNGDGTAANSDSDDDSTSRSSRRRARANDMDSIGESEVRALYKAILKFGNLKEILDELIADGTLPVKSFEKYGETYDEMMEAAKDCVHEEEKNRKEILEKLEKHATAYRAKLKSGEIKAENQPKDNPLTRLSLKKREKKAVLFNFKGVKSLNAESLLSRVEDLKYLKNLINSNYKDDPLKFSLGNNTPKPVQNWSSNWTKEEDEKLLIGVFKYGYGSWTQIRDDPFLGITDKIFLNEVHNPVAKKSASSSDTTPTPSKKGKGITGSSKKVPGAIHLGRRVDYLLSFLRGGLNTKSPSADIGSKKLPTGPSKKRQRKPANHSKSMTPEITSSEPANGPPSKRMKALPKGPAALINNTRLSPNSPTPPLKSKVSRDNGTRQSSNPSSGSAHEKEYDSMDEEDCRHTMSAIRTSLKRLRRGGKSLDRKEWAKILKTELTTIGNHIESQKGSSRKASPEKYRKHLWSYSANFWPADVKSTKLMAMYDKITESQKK
# Sequence of Protein translocase subunit SecA (Escherichia coli (strain K12)) (P10408 whole entry): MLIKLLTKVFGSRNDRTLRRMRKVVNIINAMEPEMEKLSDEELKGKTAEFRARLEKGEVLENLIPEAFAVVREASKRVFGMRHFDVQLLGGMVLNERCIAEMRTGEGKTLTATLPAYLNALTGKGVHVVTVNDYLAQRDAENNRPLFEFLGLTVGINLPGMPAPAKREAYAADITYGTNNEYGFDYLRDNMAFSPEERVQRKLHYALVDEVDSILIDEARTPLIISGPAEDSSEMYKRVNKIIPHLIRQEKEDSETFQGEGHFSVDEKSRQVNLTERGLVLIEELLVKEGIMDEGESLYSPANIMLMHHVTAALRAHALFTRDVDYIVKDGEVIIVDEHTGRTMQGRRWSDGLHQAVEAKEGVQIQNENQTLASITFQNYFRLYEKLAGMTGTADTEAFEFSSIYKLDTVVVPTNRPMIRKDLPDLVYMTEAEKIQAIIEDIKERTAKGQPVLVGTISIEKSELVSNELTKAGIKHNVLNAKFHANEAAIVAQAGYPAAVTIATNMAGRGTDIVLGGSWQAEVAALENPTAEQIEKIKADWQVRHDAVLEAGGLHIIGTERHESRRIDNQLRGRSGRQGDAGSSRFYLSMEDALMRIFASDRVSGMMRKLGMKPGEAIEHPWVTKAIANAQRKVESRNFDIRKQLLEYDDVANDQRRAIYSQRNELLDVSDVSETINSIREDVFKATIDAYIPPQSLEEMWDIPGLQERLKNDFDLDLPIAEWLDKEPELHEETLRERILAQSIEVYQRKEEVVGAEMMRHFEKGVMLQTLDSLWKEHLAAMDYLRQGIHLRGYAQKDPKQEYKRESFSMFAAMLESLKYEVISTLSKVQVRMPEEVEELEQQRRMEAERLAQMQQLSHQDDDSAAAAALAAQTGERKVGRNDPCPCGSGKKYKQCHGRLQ
# Sequence of Sialic acid-binding Ig-like lectin 9 (Homo sapiens) (Q9Y336 whole entry): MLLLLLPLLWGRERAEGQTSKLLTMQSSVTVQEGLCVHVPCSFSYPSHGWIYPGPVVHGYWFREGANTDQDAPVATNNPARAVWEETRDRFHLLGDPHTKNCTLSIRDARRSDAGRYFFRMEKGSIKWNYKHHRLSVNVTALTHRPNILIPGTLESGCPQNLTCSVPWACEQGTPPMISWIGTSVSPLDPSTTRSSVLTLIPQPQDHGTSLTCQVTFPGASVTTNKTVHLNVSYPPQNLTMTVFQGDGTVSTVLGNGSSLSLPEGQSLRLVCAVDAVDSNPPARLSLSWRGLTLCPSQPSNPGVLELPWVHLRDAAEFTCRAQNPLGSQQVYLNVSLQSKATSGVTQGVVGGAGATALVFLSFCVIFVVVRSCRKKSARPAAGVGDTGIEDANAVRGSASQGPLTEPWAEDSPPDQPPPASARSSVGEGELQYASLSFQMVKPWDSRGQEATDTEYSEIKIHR
SMILES,Percent Effect [1] [%],Percent Effect [2] [%],Percent Effect [3] [%],Percent Effect [4] [%],Percent Effect (Trypanosoma cruzi) [%],Percent Effect [5] [%],Percent Effect [6] [%],Percent Effect (Homo sapiens) [%],Percent Effect [7] [%],Percent Effect [8] [%],Percent Effect [9] [%]
CCn1cc(NC(=O)C2CCN(Cc3noc(C(C)C)n3)CC2)cn1,-2.1,8.86,0.341,3.03,-1.74,-0.645,10.3,8.77,9.38,22.8,-19.2
O=C(NCc1ccccn1)[C@@H]1COC[C@H]2CN(C3CCOCC3)C[C@H]21,4.15,8.11,9.79,-14,-7.33,4.78,12.7,11.2,5.41,10.3,-2.43
c1cncc(OCC2CN(Cc3ccco3)Cc3nccn3C2)c1 (stereo unspecified),-1.62,21.9,-8.03,11.2,4.17,0,16,6.3,10.4,23.5,-9.31
Cc1cnn(CC2CCCN2C(=O)CCCc2nc(C)no2)c1 (stereo unspecified),-1.89,13.2,1.65,-10.6,-3.21,-3.55,4.89,27.9,1.06,10.4,-6.12
CCN1C[C@H]2CCN(C(C)=O)CC[C@H]2S1(=O)=O,-0.139,9.33,-6.04,-0.534,-5.7,-5.81,19.6,1.4,0,5.13,-7.45
Cc1noc(CN2Cc3ccccc3CC2c2nnc(C)o2)n1 (stereo unspecified),-3.16,5.2,6.26,12.5,3.23,1.9,5.58,8.44,2.86,7.06,3.28
Cc1cnc(NC(=O)c2ccc(-n3ncc(C#N)c3N)cc2)s1,-5.51,7.59,14.4,4.78,-6.33,-4.18,5.49,29,11.3,24.1,-2.52
Cc1c[nH]cc1C(=O)N1CCN(Cc2nc(C(C)C)no2)CC1,-5.12,8.11,-5.14,9.52,-3.81,-2.77,-3.05,17.2,2.97,11,1.56
CN(C)C(=O)CN1CCCC2(CCN(c3ccsc3)C2=O)C1 (stereo unspecified),-1.45,10.7,2.54,-9.8,-5.71,0.233,7.84,14.6,-1.06,-32,-5.89
CCN(C)c1ncnc2c1CCN(C(=O)c1ccno1)CC2,-6.78,13.3,0.989,3.39,-4.05,-46.4,5.81,-5.04,4.17,7.5,-5.33
Cc1cc(C[C@@H]2COC[C@H]2NCc2ccc(Br)s2)on1,-7.36,1.35,9.27,-0.828,-2.77,-7.19,-1.72,31.8,-2.15,-3.9,-6.34
